Unmarked numbers belong to inactive results.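 Rule for the calls: active = MAPPIT score above the 99th percentile of random reference set scores in the same batch; inactive = at or below it.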
Tests used:
Experiment in all cases: MAPPIT interaction score (arbitrary units); higher = stronger binary interaction signal, active = hit call of the paper
Vps51 = conditions: MAPPIT configuration: N-N; pair source set: screen_2
Vsx1 = conditions: MAPPIT configuration: N-C; pair source set: screen_3
Xbp1 = conditions: MAPPIT configuration: N-N; pair source set: Curagen_low_conf
Vti1a = conditions: MAPPIT configuration: N-N; pair source set: Curagen_high_conf
Vps24 = conditions: MAPPIT configuration: N-N; pair source set: Curagen_high_conf
Yp2 = conditions: MAPPIT configuration: N-N; pair source set: Curagen_high_conf
Vha13 = conditions: MAPPIT configuration: N-C; pair source set: screen_4
Yif1 = conditions: MAPPIT configuration: N-N; pair source set: RRS
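Note: HEK293T cells with Epo stimulation, STAT-responsive firefly luciferase reporter, fold induction versus unstimulated cells divided by the larger fold induction of two negative controls lacking either bait or prey.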

B1: Dpy-30L1 (protein)
chain: MEAKTDAPISPAPTTNPPAEAGKEPNASSNAQANPTAAPGAPPSGAIAVGQSTNPVAQQQQQPAVAKKPSSETNNMPTRQYLDQTVAPVLLHGMQALARERPTDPIQFLASYLLKHSNGCDENNASAAAVDNNS
Vps51
  MAPPIT interaction score: 1.49

B2: Mst87F (protein)
chain: MCCGPCGPCCGPCCGPCCGPCGPCGGGCGPCYGPNVCGPCYACGPCGGCYCGYPCC
Vsx1
  MAPPIT interaction score: 0.606

B3: Ubc2 (protein)
chain: MSSTPAAGSAAEVATSSATSNAPSAPSTTASNVSNTSQPTTAGTPQARGGRGSNANGGASGSNAGGGDEPRKEAKTTPRISRALGTSAKRIQKELAEITLDPPPNCSAGPKGDNLYEWVSTILGPPGSVYEGGVFFLDIHFSPEYPFKPPKVTFRTRIYHCNINSQGVICLDILKDNWSPALTISKVLLSICSLLTDCNPADPLVGSIATQYLQNREEHDRIARLWTKRYAT
Xbp1
  MAPPIT interaction score: -0.108

B4: spn-F (protein)
chain: MEASAAKITPMASSMSASGSTNSPSSEKMNYALQVALQTIKERCIQLQRRVASMEEENQQLREASSRSEGAPRANEIGVTGDVLSLKAQVSELQRQKEQLEEHIGMVSNENRRLWSRLSQISKDQQLNALPSSTDSRAQQNQNLVRSKTFTQHSPNPHLRQKMLSDGIKDLSLEEIALDDFGASSEELGYPYNLQKVEETTSEPDANVDAKRCLDGLQELRREAMKQQQELRSVMTLLENRIALKPCPECAQKTIKKPEMADKSLETDDSLTSELKNYESQHNGHNGTPPSQRINIIQEKIKADAADAMEKTCPMCGKQYSSQVSFNAFREHVEMHFIDDALELESENSIERQFEFVSHAVGDF
Vti1a
  MAPPIT interaction score: 0.032

B5: shrb (protein)
chain: MSFFGKMFGGKKEVAPTTGEAIQKLRETENMLIKKQEFLEAKIEDELNIARKNASKNKRVALQALKKKKRLEKQLQQIDGTLSTIEMQREALESANTNTAVLTTMKNAADALKRAHQNMDVDKVHDMMDDIAEQQDVAREISDAISNPVAFGADLDDEDLERELDELEQENFDKEIIGIPEPTPTLPEAPTEDLPEKAKEKKKATTTTAVEDDDDPDMKQLLSWSN
Vps24
  MAPPIT interaction score: 0.054

B6: Nup107 (protein)
chain: MADSPFPRSSRSGLLRTTLNSSMPPQNLSHSLLILEKSNAEQNELSLMEDTGDDLDRGKSRMDVLFPQFFDVLQAQGNGQEAFEVIQSLTQVCRGVVEQLELEIDHGMGGEQGARQRESMLTWLRQEINTWRLLHALFYDRILLQTDRQADDEMQDGPTLGGSEKEVIQQLYALNATLREYQLVVDWLEACYDRGEQQNPLHAHDRMMAWENTLFQLENLQGAAFGKGHKIVTRLDPDAPVREKRPLHALDEEDNLRLSRAIFELIRAGRVDDGLKLCKHFGQTWRAAILEGWRLHEDPNFEQNVSVLHEKLPIEGNPRRDIWKRCAWMLADSKNYDEYSRATAGVFSGHLGSLKTLLHSNWHDLLWAHLKVQIDIRVESEIRGCCLKNYQPMPDDYWNGRMTMEQIFEELNVAKDASVRDFAQSQLGIIQRHLILDTCGELIQHMVRWVEKDTSQQSPHQLRFMAHIVLFLRQIGRVEQERQAEKIVAAYVEALIARGEPQLIAYYTASLSNPLQVQLYSRFLEQVEQKRPRELAVDAALQAGLDVEQITRVTVQNIRLAHQPLGEFGEPQSGEISAIDQRKISALEWLIHLPEQRGELLWQANAMIRTYLASSKVECMRQTFRMVPADIVQQLVSLYGSVDNIPPREECCLKEYLCYKAYLSGVDSFVEWNRLQQNRPKKPQTSHAASSQDNFTERMASERKEQAHRSEVVRWEHKVKEQAKQTIELLYNVLMFPDKGWLVDPFIAKLPENAVQLSWDHRLLQMEKLRSICIPEIALFLNEVMFKSGDFAGCVRLADEISSENRQLYKVYTKHKLAELLAKIADASLELLNSKLDPWGYPITT
Yp2
  MAPPIT interaction score: 0.235

B7: Vha26 (protein)
chain: MALSDADVQKQIKHMMAFIEQEANEKAEEIDAKAEEEFNIEKGRLVQQQRLKIMEYYEKKEKQVELQKKIQSSNMLNQARLKVLKVREDHVSSVLDDARKRLGEVTKNQSEYETVLTKLIVQGLFQIMEPKVILRCREVDVPLVRNVLPAAVEQYKAQINQNVELFIDEKDFLSADTCGGVELLALNGRIKVPNTLESRLDLISQQLVPEIRNALFGRNVNRKFTD
Vha13
  MAPPIT interaction score: 1.21

B8: noi (protein)
chain: METLLEQQRRLHEERERLVKLMVDEHATKKPGEKERIHSEHRLKYLMELHHNSTSQLRDLYEDKDNERKAEIAALSGPNEFNEFYARLKQIKQFYKSHPAEVSVPLSVEFDEMIRVYNNPDDMSALVEFTDEEGGGRYLDLNECYELYLNLRSVEKLDYITYLMSFDHVFDIPRERKNREYRIYIETLNDYLHHFILRIQPLLDLEGELLKVELDFQRQWLMGTFPGFSIKETESALANTGAHLDLSAFSSWEELASLGLDRLKSALVALGLKCGGTLEERAQRLFSTKGKSTLDPALMAKKPSAKTASAQSREHERHKEIAQLEALLYKYADLLSEQRAATKENVQRKQARTGGERDDSDVEASESDNEDDPDADDVPYNPKNLPLGWDGKPIPYWLYKLHGLNISYNCEICGNFTYKGPKAFQRHFAEWRHAHGMRCLGIPNTAHFANVTQIEDAITLWEKLKSQKQSERWVADQEEEFEDSLGNVVNRKTFEDLKRQGLL
Yif1
  MAPPIT interaction score: -0.019
